# Measured values from PubChem BioAssay (NCATS).
# A number with no mark means an inactive call. Records with an inconclusive call do not appear. A call without a number means that no potency is given here. Active and inactive are the calls of the source. Calls follow the shape of the dose curve; as a rule, active = well fitted curve in the direction sought with a large enough effect; inconclusive = small, poorly fitted or top-dose-only effect, or another doubt; inactive = no such curve, though single readings can be large; an effect the other way counts as inactive or inconclusive.
# Legend:
# [1] = target: Lysine-specific demethylase 5B (Homo sapiens) (UniProt Q9UGL1); experiment: Optimization screen for KDM5B Histone Demethylases FDH coupled qHTS against the LOPAC library (AID 1347166)
# Outline: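 KDM5BDeltaAP (200nM final) in 50mM HEPES pH 7.5, 0.01% Tween-20 was preincubated with compound for 10 min at room temperature. A substrate mix of 12.5uM H3K4Me3, 25uM a-ketoglutarate, ascorbate, Fe2+, NAD+ and formaldehyde dehydrogenase was then added. NADH fluorescence (340/450 nm) was read initially and after 30 min.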
# [2] = qHTS to identify inhibitors of the type 1 interferon - major histocompatibility complex class I in skeletal muscle: primary screen against the NCATS LOPAC collection (AID 1347405);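 also: lytic HiBiT luminescence reporting HLA-B protein level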; also: potency is read from the fitted curve at half-maximal effect
# Outline: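 IFN-beta-stimulated (4 ng/ml) HLA-B HiBiT knock-in myoblasts, compound-treated 24 hrs up to 46 uM final; signal via LgBiT complementation and furimazine luminescence.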
# [3] = qHTS for inhibitors of adenylyl cyclases using a fission yeast platform: a pilot screen against the NCATS LOPAC library (AID 1347410)
# Outline: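 S. pombe CHP2027 (AC9-GNAS-PDE4D2) carrying PKA-repressed fbp1-GFP, incubated 18 h at 30C in EMM with LOPAC compounds at up to 57 uM. GFP gain-of-signal read by laser scanning cytometry; DMSO negative control.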
# [4] = qHTS to identify inhibitors of the type 1 interferon - major histocompatibility complex class I in skeletal muscle: primary screen against the NCATS Mechanism Interrogation Plate v5.0 (MIPE) Libary (AID 1347411); also: nearly all actives have a fitted effect of over 65% in size; also: potency is read from the fitted curve at half-maximal effect
# Outline: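 IFN-beta-driven (4 ng/ml) HLA-B-HiBit expression in CRISPR-tagged C25cl48 myoblasts; compounds 11-pt, 1:3, max 46 uM, 24 hr exposure; lytic NanoLuc complementation luminescence.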
# [5] = qHTS to identify inhibitors of the type 1 interferon - major histocompatibility complex class I in skeletal muscle: primary screen against the NCATS Pharmaceutical Collection (AID 1347407);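 also: luminescence of HiBiT knocked into endogenous HLA-B as interferon-induced MHC class I level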
# Outline: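 Immortalized human myoblasts (C25cl48) with HiBiT knocked into endogenous HLA-B*08:01 were stimulated with 4.0 ng/ml IFN-beta and treated with compounds ([…] top 46 uM) for 24 hrs at 37 C. HiBiT lytic luminescence read.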
# [6] = target: Protein phosphatase 1D (Homo sapiens) (UniProt O15297); experiment: RapidFire Mass Spectrometry qHTS Assay for Modulators of WT P53-Induced Phosphatase 1 (WIP1) (AID 1347424);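 also: amount of dephosphorylated VEPPL-S-QETFS peptide product formed by WIP1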; also: potency is read from the fitted curve at half-maximal effect; as to activity change, negative = inhibition: series mostly up to about 63 µM
# Outline: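 Mass-spectrometric measurement of dephosphorylated peptide after a 5 min room-temperature reaction of 10 nM WIP1 with 2 uM phosphopeptide, following 1 h compound preincubation in 30 mM MgCl2 buffer.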
# [7] = target: Protein phosphatase 1D (Homo sapiens) (UniProt O15297); experiment: Rhodamine-PBP qHTS Assay for Modulators of WT P53-Induced Phosphatase 1 (WIP1) (AID 1347425)
# Outline: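 5 nM WIP1 + 10 uM Rh-PBP, 50 mM Tris pH 7.5, 30 mM MgCl2, 1 mM TCEP, 0.1 mM EGTA, BSA; cpds pinned, 1 hr RT; + 10 uM phosphopeptide; fluorescence 1-min reads x 11 min; delta = f1 - f0.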
# [8] = Vero cells viability qHTS for Zika virus inhibitors (AID 1347167)
# Outline: (§1)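 To flag cytotoxic protease inhibitors, viability is measured by ATP-dependent luminescence (CellTiter Glo) after cells attached overnight receive compound for 24 to 48 hours in DMEM with 4% FBS.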
# [9] = HepG2 cells viability qHTS for Zika virus inhibitors (AID 1347168)
# Outline: as §1
# [10] = Tertiary RLuc qRT-PCR qHTS assay for Zika virus inhibitors (AID 1347169); also: nearly all actives have a fitted effect of over 55% in size; also: potency is read from the fitted curve at half-maximal effect; as to activity change, negative = inhibition: top concentration of the series differs between compounds
# Outline: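 Vero cells (1,000/well) infected with recombinant ZIKV-RLuc (Cambodian) at MOI 1-2 after compound addition, 48-72 hrs at 37 degrees C. Live-cell Renilla luciferase substrate added; luminescence read after 1-1.5 hrs.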
# Lysine-specific demethylase 5B (Homo sapiens), sequence (Q9UGL1 whole entry, looked up): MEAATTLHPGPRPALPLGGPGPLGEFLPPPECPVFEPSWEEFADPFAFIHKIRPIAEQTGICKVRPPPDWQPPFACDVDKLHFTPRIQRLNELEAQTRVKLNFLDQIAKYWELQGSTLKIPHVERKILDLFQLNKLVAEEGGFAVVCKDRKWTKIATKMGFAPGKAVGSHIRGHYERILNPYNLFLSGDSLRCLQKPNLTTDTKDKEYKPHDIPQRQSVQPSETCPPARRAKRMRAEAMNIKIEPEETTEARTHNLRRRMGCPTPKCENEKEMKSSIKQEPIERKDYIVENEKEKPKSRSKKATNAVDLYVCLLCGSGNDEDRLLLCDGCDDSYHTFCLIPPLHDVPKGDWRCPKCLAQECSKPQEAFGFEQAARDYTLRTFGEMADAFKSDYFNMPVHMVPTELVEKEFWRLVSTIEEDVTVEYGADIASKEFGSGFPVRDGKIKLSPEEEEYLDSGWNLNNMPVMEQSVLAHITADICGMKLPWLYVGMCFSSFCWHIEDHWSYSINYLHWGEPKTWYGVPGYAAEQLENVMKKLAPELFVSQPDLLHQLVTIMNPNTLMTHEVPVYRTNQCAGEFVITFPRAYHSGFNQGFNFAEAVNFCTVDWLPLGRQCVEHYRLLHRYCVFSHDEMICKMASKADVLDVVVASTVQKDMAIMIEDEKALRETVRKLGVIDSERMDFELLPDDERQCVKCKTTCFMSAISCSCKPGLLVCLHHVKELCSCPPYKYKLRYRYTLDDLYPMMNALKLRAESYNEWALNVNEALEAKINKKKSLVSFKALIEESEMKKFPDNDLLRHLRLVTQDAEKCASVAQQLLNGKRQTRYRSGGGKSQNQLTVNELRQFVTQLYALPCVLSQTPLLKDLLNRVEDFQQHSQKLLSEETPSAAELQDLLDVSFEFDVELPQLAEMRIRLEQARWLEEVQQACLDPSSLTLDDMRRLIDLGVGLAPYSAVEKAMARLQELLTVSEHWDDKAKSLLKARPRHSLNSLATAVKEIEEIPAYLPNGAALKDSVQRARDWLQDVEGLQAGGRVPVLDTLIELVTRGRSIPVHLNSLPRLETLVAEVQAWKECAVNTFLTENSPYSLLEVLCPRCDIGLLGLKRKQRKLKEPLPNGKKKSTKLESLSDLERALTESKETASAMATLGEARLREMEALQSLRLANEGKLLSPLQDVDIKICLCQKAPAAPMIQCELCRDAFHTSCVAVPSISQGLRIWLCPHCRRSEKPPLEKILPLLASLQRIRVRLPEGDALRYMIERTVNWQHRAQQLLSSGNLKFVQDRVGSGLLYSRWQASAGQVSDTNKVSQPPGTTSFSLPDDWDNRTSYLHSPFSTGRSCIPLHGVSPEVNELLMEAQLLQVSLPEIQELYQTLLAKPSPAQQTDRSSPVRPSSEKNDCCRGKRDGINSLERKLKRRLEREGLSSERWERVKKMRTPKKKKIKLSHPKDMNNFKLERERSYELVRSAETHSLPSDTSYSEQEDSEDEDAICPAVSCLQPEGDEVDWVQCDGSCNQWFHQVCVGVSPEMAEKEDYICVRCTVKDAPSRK
# Protein phosphatase 1D (Homo sapiens), sequence (O15297 whole entry, looked up): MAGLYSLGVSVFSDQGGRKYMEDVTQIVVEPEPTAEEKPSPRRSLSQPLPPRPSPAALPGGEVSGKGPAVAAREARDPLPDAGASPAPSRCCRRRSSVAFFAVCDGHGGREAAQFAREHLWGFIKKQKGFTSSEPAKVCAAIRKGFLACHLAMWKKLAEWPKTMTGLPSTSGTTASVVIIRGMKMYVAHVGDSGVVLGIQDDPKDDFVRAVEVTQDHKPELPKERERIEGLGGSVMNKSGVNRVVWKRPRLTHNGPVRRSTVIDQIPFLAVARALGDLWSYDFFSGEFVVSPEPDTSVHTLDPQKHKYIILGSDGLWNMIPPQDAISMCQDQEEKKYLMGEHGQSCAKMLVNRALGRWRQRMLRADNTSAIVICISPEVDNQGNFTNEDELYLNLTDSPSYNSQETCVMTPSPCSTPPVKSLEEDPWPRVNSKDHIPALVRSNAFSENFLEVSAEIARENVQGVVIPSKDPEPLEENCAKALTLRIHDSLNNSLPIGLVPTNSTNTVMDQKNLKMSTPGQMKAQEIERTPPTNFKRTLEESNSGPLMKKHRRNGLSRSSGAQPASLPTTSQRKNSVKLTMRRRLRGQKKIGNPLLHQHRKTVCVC
Structure (SMILES),outcome [1],Potency [2],outcome [3],Potency [4],outcome [5],Potency [6],outcome [7],outcome [8],outcome [9],Potency [10],"activity change, negative = inhibition [4]"
CC(C)C[C@H](NC(=O)[C@@H](O)[C@H](N)Cc1ccccc1)C(=O)O,inactive,inactive,inactive,inactive,,,,,,,
Cc1ccc(N(CC2=NCCN2)c2cccc(O)c2)cc1,inactive,inactive,inactive,inactive,inactive,inactive,inactive,,,,
N=c1nc(N2CCCCC2)cc(N)n1O,inactive,inactive,inactive,,inactive,inactive,inactive,,,,
NC(=O)c1cnccn1,inactive,inactive,inactive,inactive,inactive,inactive,inactive,,,,
CCOC(=O)C1=C[C@]2(CC)CCCN3CCc4c(n1c1ccccc41)[C@@H]32,inactive,inactive,inactive,,inactive,inactive,inactive,,,,
CCCC(CCC)C(=O)O,inactive,inactive,inactive,inactive,inactive,inactive,inactive,,,,
Cn1cnc([N+](=O)[O-])c1Sc1ncnc2nc[nH]c12,inactive,inactive,inactive,inactive,inactive,inactive,inactive,inactive,inactive,26.9 µM (active),
N[C@@H]1CONC1=O,inactive,inactive,inactive,inactive,inactive,inactive,inactive,,,,
O=C1CCC(N2C(=O)c3ccccc3C2=O)C(=O)N1 (centres undefined),inactive,inactive,inactive,inactive,inactive,inactive,inactive,,,,
O=C(O)COCCN1CCN(C(c2ccccc2)c2ccc(Cl)cc2)CC1 (centres undefined),inactive,inactive,inactive,,inactive,inactive,inactive,,,,
Cc1cccc(-c2[nH]c(C(C)(C)C)nc2-c2ccc3nccnc3c2)n1,inactive,inactive,inactive,inactive,,,,,,,
C[C@]12CCC(=O)C=C1CC[C@@H]1[C@@H]2[C@@H](O)C[C@@]2(C)[C@H]1CC[C@]2(O)C(=O)CO,inactive,inactive,inactive,inactive,inactive,inactive,inactive,,,,
CN1CCN(CCCN2c3ccccc3Sc3ccc(C(F)(F)F)cc32)CC1,inactive,inactive,inactive,inactive,,inactive,inactive,inactive,,,
NCCCC(N)(C(=O)O)C(F)F (centres undefined),inactive,inactive,inactive,inactive,inactive,inactive,inactive,,,,
O=C1CCc2cc(OCCCCc3nnnn3C3CCCCC3)ccc2N1,inactive,inactive,inactive,inactive,inactive,inactive,inactive,,,,
CCN(CC)CCCC(C)Nc1ccnc2cc(Cl)ccc12 (centres undefined),inactive,inactive,,,inactive,inactive,,inactive,inactive,inactive,34% [at 8.44 µM]
CC(C)(Sc1ccc(CCN(CCCCC2CCCCC2)C(=O)NC2CCCCC2)cc1)C(=O)O,inactive,inactive,inactive,inactive,,,,inactive,inactive,,
CC(C[N+](C)(C)C)OC(N)=O (centres undefined),inactive,inactive,inactive,inactive,inactive,inactive,inactive,,,,
c1ccc([C@H]2CN3CCSC3=N2)cc1,inactive,inactive,inactive,inactive,inactive,inactive,inactive,,,,
CC(C)NCC(O)COc1ccc(COCCOC(C)C)cc1 (centres undefined),inactive,inactive,inactive,,inactive,inactive,inactive,,,,
Cc1cn[nH]c1,inactive,inactive,inactive,inactive,inactive,inactive,inactive,,,,
CNC[C@H](O)c1cccc(O)c1,inactive,inactive,inactive,inactive,inactive,inactive,inactive,,,,

Structure (SMILES),outcome [1],Potency [2],outcome [3],Potency [4],outcome [5],Potency [6],outcome [7],outcome [8],outcome [9],Potency [10],"activity change, negative = inhibition [4]"
Nc1nc2ccc(OC(F)(F)F)cc2s1,inactive,inactive,inactive,inactive,inactive,inactive,inactive,,,,
Clc1cccc(Cl)c1NC1=NCCN1,inactive,inactive,inactive,,inactive,inactive,inactive,,,,
Cc1ccccc1C(OCCN(C)C)c1ccccc1 (centres undefined),inactive,inactive,inactive,,inactive,inactive,inactive,,,,
O=c1[nH]cnc2[nH]ncc12,inactive,inactive,inactive,inactive,inactive,inactive,inactive,,,,
Nc1ccc(S(=O)(=O)Nc2ccnn2-c2ccccc2)cc1,inactive,inactive,inactive,,inactive,inactive,inactive,,,,
CCC(C)N(C)C(=O)c1cc2ccccc2c(-c2ccccc2Cl)n1 (centres undefined),inactive,inactive,inactive,inactive,,,,,,,
Cc1[nH]c(=O)c(C#N)cc1-c1ccc2nccn2c1,inactive,inactive,inactive,inactive,inactive,inactive,inactive,inactive,inactive,inactive,
NS(=O)(=O)c1cc2c(cc1Cl)NC=NS2(=O)=O,inactive,inactive,inactive,inactive,inactive,inactive,inactive,,,,
CC(C)(C)NCC(O)c1ccc(O)c(CO)c1 (centres undefined),inactive,inactive,inactive,inactive,inactive,inactive,inactive,,,,
O=NN(CCCl)C(=O)NCCCl,inactive,inactive,inactive,inactive,inactive,inactive,inactive,,,,
OC(CCN1CCCCC1)(c1ccccc1)C1CC2C=CC1C2 (centres undefined),inactive,inactive,inactive,inactive,inactive,inactive,inactive,,,,
CCc1ccc(CCOc2ccc(CC3SC(=O)NC3=O)cc2)nc1 (centres undefined),,,,inactive,inactive,inactive,,,,,
O=C(C1CC1)N1CC[C@@H](Cn2c(-c3ccc(-c4ccc5occc5c4)cc3)nc3cnccc32)C1,,,,inactive,,,,inactive,inactive,,
COc1ccc(-c2ccc3c(N4CCOCC4)nc(N4C[C@@H](C)O[C@@H](C)C4)nc3n2)cc1CO,,,,,,,,inactive,inactive,,
Cc1c(C)c2c(c(C)c1O)CCC(C)(COc1ccc(CC3SC(=O)NC3=O)cc1)O2 (centres undefined),,,,inactive,inactive,,,,,,
CCCCNc1cc(C(=O)O)cc(S(N)(=O)=O)c1Oc1ccccc1,,inactive,inactive,inactive,inactive,inactive,inactive,inactive,inactive,inactive,
CC(C)c1onc(-c2c(Cl)cccc2Cl)c1COc1ccc(/C=C/c2cccc(C(=O)O)c2)c(Cl)c1,,,,inactive,,,,,inactive,,
Nc1nc2c(ncn2COCCO)c(=O)[nH]1,inactive,,inactive,,,inactive,inactive,,,,
Cc1oncc1C(=O)Nc1ccc(C(F)(F)F)cc1,inactive,,inactive,18.6 µM (active),,inactive,inactive,,,,
CCCc1nc2c(C)cc(-c3nc4ccccc4n3C)cc2n1Cc1ccc(-c2ccccc2C(=O)O)cc1,,,,inactive,inactive,,,inactive,inactive,,
NC[C@H](O)c1ccc(O)c(O)c1,,inactive,inactive,,inactive,,inactive,,,,
CCCc1nn(C)c2c(=O)[nH]c(-c3cc(S(=O)(=O)N4CCN(C)CC4)ccc3OCC)nc12,,inactive,inactive,inactive,inactive,inactive,inactive,,,,

Structure (SMILES),outcome [1],Potency [2],outcome [3],Potency [4],outcome [5],Potency [6],outcome [7],outcome [8],outcome [9],Potency [10],"activity change, negative = inhibition [4]"
NC(N)=NC(=O)c1nc(Cl)c(N)nc1N,,inactive,inactive,inactive,inactive,inactive,inactive,,,,
COc1ccc2nc(S(=O)Cc3ncc(C)c(OC)c3C)[nH]c2c1 (centres undefined),,,,inactive,inactive,inactive,inactive,,,,
CCc1cncnc1N1CCN(Cc2nc3ccc(C(F)(F)F)cc3[nH]2)CC1,,inactive,inactive,inactive,,,,,,,
O=c1n(CCCN2CCN(c3cccc(Cl)c3)CC2)nc2ccccn12,,inactive,inactive,,inactive,inactive,inactive,inactive,inactive,,
Cc1cc2c(C(C)C)c(O)c(O)c(C=O)c2c(O)c1-c1c(C)cc2c(C(C)C)c(O)c(O)c(C=O)c2c1O,,,inactive,23.4 µM (active),inactive,3.98 µM (active),,,,,
NNCCc1ccccc1,,inactive,inactive,inactive,inactive,inactive,inactive,,,,
CCC(C)(C)C(=O)O[C@H]1C[C@@H](C)C=C2C=C[C@H](C)[C@H](CC[C@@H]3C[C@@H](O)CC(=O)O3)[C@H]21,,,,inactive,inactive,inactive,inactive,,,,
COc1cc2c(cc1OC)CN(CCc1ccc(NC(=O)c3cccc4c(=O)c5cccc(OC)c5[nH]c34)cc1)CC2,,,,inactive,,,,,,inactive,
COCC(=O)NCC=Cc1ccc2ncnc(Nc3ccc(Oc4ccc(C)nc4)c(C)c3)c2c1,,,,,,,,inactive,inactive,,
Cc1cc(SCc2sc(-c3ccc(C(F)(F)F)cc3)nc2C)ccc1OCC(=O)O,,,,inactive,,,,inactive,inactive,14.7 µM (active),
Cc1cnc(NC(=O)C2=C(O)c3ccccc3S(=O)(=O)N2C)s1,inactive,,inactive,,,inactive,inactive,,,,
OC(CN1CCC(Cc2ccc(F)cc2)CC1)c1ccc(Cl)cc1 (centres undefined),inactive,,inactive,,inactive,inactive,inactive,,,,
CC(=O)Oc1ccccc1C(=O)O,,inactive,inactive,inactive,inactive,inactive,inactive,,,,
O=C(Nc1nc2ccccc2n1CCN1CCOCC1)c1cccc([N+](=O)[O-])c1,inactive,,inactive,inactive,,,,,,,
COc1ccccc1-c1cccc(-c2c(O)c3cc(C#N)c(Cl)cc3[nH]c2=O)c1,,,,inactive,,,,inactive,inactive,,
O=C(O)CCc1ccc(NCc2cccc(Oc3ccccc3)c2)cc1,,inactive,inactive,inactive,,,,,,,
CCOC(=O)N1CCC(=C2c3ccc(Cl)cc3CCc3cccnc32)CC1,inactive,inactive,inactive,,,inactive,inactive,,,,
Cc1[nH]c(=O)c(C#N)cc1-c1ccncc1,,inactive,inactive,inactive,inactive,inactive,inactive,inactive,inactive,inactive,
Oc1ccc(C2CNCCc3c2cc(O)c(O)c3Cl)cc1 (centres undefined),,inactive,inactive,inactive,inactive,inactive,inactive,,,,
C1COC(NC(C2CC2)C2CC2)=N1,inactive,inactive,inactive,inactive,,inactive,,,,,
CS(=O)(=O)c1cccc(CNc2nc(Nc3ccc4c(c3)CCC(=O)N4)ncc2C(F)(F)F)c1,,5.62 µM (active),inactive,10.4 µM (active),,,,,,,
